This is an account of results in PubChem BioAssay AID720532 (National Center for Advancing Translational Sciences (NCATS), 2013).

Where “and” joins values, the source holds several entries; their conditions need not be identical. Identical values can stand only once. Among all 18,000 compounds or so, about 1,200 (6.7%) were called active. About 16% were inconclusive and are not listed. The entries come from a sample that favours actives as a whole. Entries that show only a call come without a potency. A number with no mark means an inactive call. The call rests on the fitted dose curve; tested in HEK293 cells.
Potency means the concentration at half of the fitted maximal effect.

A short description of the assay: qHTS for Inhibitors of binding or entry into cells for Marburg Virus. The conditions noted are these: Marburg virus pseudotype entry/binding inhibition, cell-based; series mostly up to 49.2 µM. Background: qHTS replaces the single test concentration by a dilution series.
With `Nc1nc2nc(Cl)[nH]c2c(=O)[nH]1`, the activity change, negative = inhibition result was “inactive”.
Same read-out and setting: then `CCCCC/C=C\C/C=C\C/C=C\CCCCCCC(N)=O`, with “inactive”; and `N#Cc1ccc2c(c1)C[C@]1(CCCCN3C(=O)c4ccccc4C3=O)OC3=C(C(=O)OC4(CCCCC4)C3)[C@H]2O1`, with 9.87% [at 8.59 µM].
Take `COC(=O)C=C[C@H]1c2ccccc2[C@@H](OC)[C@@H]1C`: the activity change, negative = inhibition was 16.3% [at 8.59 µM] and -4.37% [at 8.59 µM].
Same read-out and setting: then `COc1cc2c(c(OC)c1OC)CC(C)=C(C)CC2NC(=O)C(F)(F)F` (stereo not given), with -9.07% [at 8.59 µM].
Take `C[C@@H]1[C@@H](c2ccccc2)Oc2c(Cl)cccc2S(=O)(=O)N1Cc1ccc(Cl)cc1`: the activity change, negative = inhibition result is “inactive”.
For `COC(=O)C1=C(C(=O)OC)[C@@H]2N(C)c3ccccc3[C@@]23C[C@@H](C(=O)OC)N(C(=O)c2ccco2)C3=N1`, the activity change, negative = inhibition was 74% [at 8.59 µM].
The same measure, in the same setting: then `FCOC(C(F)(F)F)C(F)(F)F`, with “inactive”; and `O=C(O)C1CCCN(CCC=C(c2ccccc2)c2ccccc2)C1` (stereo not given), with “inactive”.
The same measure, in the same setting: then `CC[C@H](C)[C@@H](NC(=O)O[C@@H]1C(=O)c2cc(OC)ccc2O[C@H]1c1cccc(OC)c1)C(=O)OC`, with “inactive”; and `Cc1ccccc1Nc1oc(-c2ccccc2)nc1C(C)(C)C`, with -15% [at 8.59 µM].
Still for that read-out and setting: then `CC[N+]1(CCOC(=O)C(O)(c2ccccc2)c2ccccc2)CCCCC1`, with “inactive”.
Consider `CC[C@H]1CN2CCc3cc(OC)c(OC)cc3[C@@H]2C[C@@H]1C[C@H]1NCCc2cc(OC)c(OC)cc21`, for which the Potency is 0.398 µM (active).
Consider `CNCC[C@H](Oc1ccc(C(F)(F)F)cc1)c1ccccc1`, for which the Potency was 3.98 µM (active) and 8.91 µM (active).
For `O=S1(=O)CC(N2CCN(CCO)CC2)CN1C1CCCC1` (stereo not given), the activity change, negative = inhibition entry was “inactive”.
For `COc1cc(OC)c2c(c1Cl)OC1(C2=O)C(O)=CC(=O)CC1C` (stereo not given), the activity change, negative = inhibition entry is “inactive”.
Turning to `CCOC(=O)CN1C(=O)N[C@@H](c2ccc(Br)cc2)C(C(C)=O)=C1C`, the activity change, negative = inhibition entry was “inactive”.
Still for that read-out and setting: then `COC(=O)C1(C(C)=O)CC2=CC[C@H]3C(=O)N(c4ccccc4)C(=O)[C@H]3[C@@H]2Cc2ccccc2[C@@H]1C[N+](=O)[O-]` (stereo not given in full), with “inactive”.
On the same count and under the same terms, then `COc1ccccc1CNc1ncnc2ccc(-c3c(C)noc3C)cc12`, with “inactive”.
As for `COc1ccc(-c2nc3c(c4c2C[C@H](c2ccccc2)OC4)CN(C(=O)c2cccnc2)CC3)c(C)c1`, the activity change, negative = inhibition was 29.8% [at 8.59 µM].
Still for that read-out and setting: then `COCC(=O)Nc1cc(C(=O)N2CCCC(c3ccccc3)CC2)c2c(c1)nc(-c1ccncc1)n2C` (stereo not given), with “inactive”; and `CC(=O)C1=C(C)N(Cc2ccccc2)C(=O)NC1c1cccs1` (stereo not given), with 3.55% [at 8.59 µM].
With `CC[N+](C)(CC)CCC[n+]1c(-c2ccccc2)c2cc(N)ccc2c2ccc(N)cc21`, the Potency was 7.08 µM (active) and 2.82 µM (active).
Same read-out and setting: then `COc1ccc(C[C@H](N)C(=O)N[C@@H]2[C@H](O)[C@H](n3cnc4c(N(C)C)ncnc43)O[C@@H]2CO)cc1`, with 2.24 µM (active).
With `c1ccc(CN2CCN(Cc3ccc4c(c3)CN(Cc3c[nH]c5ccccc35)CCO4)CC2)nc1`, the Potency is 10 µM (active).
With `C=C(C(C)=O)C(O)c1ccc([N+](=O)[O-])cc1` (stereo not given), the activity change, negative = inhibition entry was “inactive”.
Same read-out and setting: then `CCCCCCCC/C=C\CCCCCCCC(=O)NCC(=O)O`, with “inactive”.
Regarding `N#Cc1c(Cl)c(Cl)c(Cl)c(C#N)c1Cl`, the Potency is 1.12 µM (active).
With `CC(C)[C@H]1CC[C@@H](C)C[C@H]1O`, the activity change, negative = inhibition entry is “inactive”.
Still for that read-out and setting: then `CC[C@@]12C=C(/C=C/c3ccccc3)[C@](CC)(C1)[C@H](c1ccccc1)CC2=O`, with “inactive”.
As to `COC(=O)C/C=C/[C@@H](C)[C@H](NC(=O)OCC(Cl)(Cl)Cl)c1ccccc1`, the activity change, negative = inhibition result is “inactive”.
As for `Cc1cc2c(nc1C)CCCCN2C[C@H](C)ON=C1[C@H]2CCn3c(=O)n(-c4ccccc4)c(=O)n3[C@@H]2[C@H](O)[C@@H]2O[C@H]12`, the activity change, negative = inhibition was 26% [at 8.59 µM].
With `CN1CCC(n2cnc(-c3ccc(F)cc3)c2-c2ccnc(N)n2)CC1`, the Potency was 17.7 µM (active).
As for `COc1ccc2nccc(C(=O)O)c2c1`, the activity change, negative = inhibition result is “inactive”.
Same read-out and setting: then `CN(Cc1ccccc1F)c1cc2c(c3c1ccn3C)C1CCC2O1` (stereo not given), with “inactive”; and `CCCCN1CC(COc2ccccc2)Oc2cccc(F)c2S1(=O)=O` (stereo not given), with “inactive”.
The same measure, in the same setting: then `O=C1OCCN1C(=O)[C@H]1[C@H](c2ccccc2)C(c2ccc(F)cc2)=NN1c1ccccc1`, with “inactive”; and `COc1cccc(CC(=O)N2CCc3nc(COc4ccccc4)c4c(c3C2)CO[C@@H](C)C4)c1`, with -8.64% [at 8.59 µM].
The same measure, in the same setting: then `CCCN(C/C=C/I)C1CCc2ccc(O)cc2C1` (stereo not given), with “inactive”; and `FC(F)(F)c1ccc(-c2nn3ncccc3c2-c2ccnc(Nc3ccc4c(c3)OCCO4)n2)cc1`, with “inactive”.
As to `CC(C)(O)CCC(O)[C@@](C)(O)C1CC[C@]2(O)C3=CC(=O)C4CC(O)C(O)C[C@]4(C)C3CC[C@]12C` (stereo not given in full), the activity change, negative = inhibition result was “inactive”.
Take `C#CCNc1ccc2c(c1)OC[C@@H](C)NS2(=O)=O`: the activity change, negative = inhibition entry is “inactive”.
On the same count and under the same terms, then `COc1ccc([C@@H](NC(=O)C(F)(F)F)C2CCCC=C2c2ccccc2)cc1OC` (stereo not given in full), with 2.89% [at 8.59 µM]; and `CCOC(=O)CCN1C(=O)[C@@H]2[C@H]3[C@H](O)[C@H](O)CC(=NOCC(C)C)[C@@H]3CC[C@H]2C1=O`, with -10.9% [at 8.59 µM].
Same read-out and setting: then `Nc1ncnc2c1ncn2C1CC(O)C(CO)O1` (stereo not given), with “inactive”.
